Test results reported in PubChem BioAssay.
Values joined by “and” are separate entries in the source; they are usually repeats but may differ in a detail not shown here. Equal values may be shown once. Records with an inconclusive call do not appear. Active and inactive are the calls of the source. Unless noted, no rule for the calls is given here.

Assays:
[1] = system: Hepatitis C virus NS3 helicase; assay: HCV NS3 helicase inhibitors, primary screen, biochemical, fluorescence polarization, LOPAC1280 library (AID 687035; in the data active = inhibition above about 37%); conditions: Purified HCV NS3 helicase, Cy5-dT15 ssDNA binding fluorescence polarization; stronger effect = higher value; concentration not given here
[2] = Cy5 fluorescence quenching or enhancement artefacts, artefact control for HCV NS3 helicase inhibitor project, biochemical, LOPAC1280 (AID 687037); conditions: Cy5-DNA-NS3h complex fluorescence interference counterscreen
[3] = Cy5 fluorescence interference with SSB-bound oligo, artefact control for HCV NS3 helicase inhibitor project, biochemical, NIH Clinical Collection, E. coli SSB (AID 743268)
[4] = system: Hepatitis C virus NS3 helicase; assay: HCV NS3 helicase inhibitors, primary screen, biochemical, fluorescence polarization, NIH Clinical Collection (AID 743270); conditions: NS3 helicase binding to Cy5-dT15 DNA, stronger effect = higher value, concentration not given here
[5] = target: Single-stranded DNA-binding protein (Escherichia coli (strain K12)) (UniProt P0AGE0); assay: E. coli SSB displacement from DNA, counter-screen for HCV NS3 helicase inhibitor project, biochemical, fluorescence polarization, NIH Clinical Collection (AID 743271; in the data active = inhibition above about 28%); conditions: stronger effect = higher value, concentration not given here
[6] = fluorescence interference in NS3h assay format, artefact control for HCV NS3 helicase inhibitor project, biochemical, NIH Clinical Collection (AID 743272); conditions: fluorescence interference counterscreen, stronger effect = lower value;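 also: HCV NS3 helicase with a Cy5 labelled single stranded DNA probe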
[7] = system: Neuropilin-2 / VEGF-C interaction (human); assay: inhibitors of NRP2–VEGF-C binding, biochemical, microplate binding format, z-score (AID 743281); conditions: microplate NRP2/VEGF-C binding assay; stronger effect = lower value
[8] = stimulators of nuclear beta-catenin in C2C12, primary screen, imaging, WNT3A-conditioned medium, mouse C2C12, NPC library (AID 1117326; in the data active = nuclear beta-catenin stimulation mostly above about 4.2%, no sharp cut-off; inactive = mostly below about 10%); conditions: stronger effect = higher value
[9] = stimulators of insulin release from INS-1E, primary screen, cell-based, 5 mM glucose, NPC library (AID 1117329;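 active = compound raises insulin release from rat beta cells at 5 mM glucose, no numeric limit stated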); conditions: rat INS-1E insulin secretion, at 10 µM, stronger effect = higher value
[10] = growth inhibition of GSK3B-pretreated HCT116 cells – cell-based, CellTiter-Glo, 0.2 to 20 µM (AID 1117336;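 active = compounds lowering colon cancer cell viability after pretreatment blocking the GSK3B kinase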); conditions: HCT116 viability after GSK3B inhibitor, at 20 µM, stronger effect = higher value
[11] = inhibition of endothelial tube formation, primary screen, imaging, VEGF stimulated, CD31 staining, tube area, NPC library (AID 1117340;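 active = compound that reduces growth-factor-driven endothelial tube area in a mixed cell culture, no cutoff stated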); conditions: VEGF-stimulated ADSC/ECFC co-culture, at 10 µM, stronger effect = higher value
[12] = glucagon-like peptide 1 release enhancers, primary assay, NCI-H716 cell line, NPC library (AID 1117341;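 active = compound raises GLP1 secretion from the human gut endocrine cells, with no numeric limit stated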); conditions: NCI-H716 cells, at 10 µM, stronger effect = higher value
[13] = HCT116 colon cancer cell growth inhibition, primary screen, CellTiter-Glo luminescence, NPC library (AID 1117342;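 active = compounds that lower survival of HCT116 colon cancer cells in the luminescence readout, no numeric limit stated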); conditions: at 20 µM (top of the series)
[14] = CellTiter-Glo luminescent readout of SW480 viability loss, NPC library primary (AID 1117343;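 active = compounds that lower viability of the colon cancer cells in the luminescence readout, with no numeric limit stated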); conditions: CellTiter-Glo luminescence; at 20 µM (top of the series)
[15] = decreased DLD-1 cellular survival, CellTiter-Glo luminescent readout, NPC compound collection, primary HTS (AID 1117346;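 active = compounds that lower survival of DLD-1 colon cancer cells in the luminescence readout, no cutoff given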); conditions: DLD-1 viability, CellTiter-Glo luminescence; at 20 µM (top of the series)
[16] = target: 6-phosphogluconate dehydrogenase, decarboxylating (Homo sapiens) (UniProt P52209); assay: 6PGD enzyme inhibitors, primary screen, biochemical, human, recombinant enzyme, NADPH absorbance (AID 1159550;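 active = at least 20% inhibition of 6-phosphogluconate dehydrogenase activity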); conditions: recombinant 6PGD, NADPH absorbance 341 nm; at 10 µM; stronger effect = higher value
[17] = modulation of C. elegans fzo-1 (AID 1259413);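 also: fzo-1 mutant C. elegans worms in liquid wells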; conditions: C. elegans fzo-1 modulator screen, mean read-out; stronger effect = higher value
[18] = differential killing of epithelial or mesenchymal cells, primary screen, imaging, PC-3E GFP, TEM4-18 mCherry, co-culture (AID 1345086;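 active = compounds killing one labelled cell type while sparing the other, by normalised counts and ratio limits, not self-fluorescent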;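 as to all read-outs here: cells exposed to compound for 72 h before imaging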;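 as to red/green cell ratio (normalised): normalised mesenchymal count divided by normalised epithelial count so high means epithelial killing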); conditions: imaging cell counts, at 1 µM; for red/green cell ratio (normalised): actives lie on both sides, counts scaled to control wells, 1 = unselective
[19] = system: Aerobactin synthetase IucA (Klebsiella pneumoniae); assay: IucA aerobactin synthetase inhibitors, biochemical, Tocris library, absorbance (AID 1345561); conditions: purified IucA enzyme assay, absorbance (OD) read-out; stronger effect = lower value;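 tested at 8 µM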;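 also: 100% = enzyme without compound and 0% = no enzyme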
[20] = SU-DIPG-VI glioma cell viability, MIPE4.0 library, CellTiter-Glo luminescence, qHTS (AID 1347066; cut-off not given, nearly all actives have AC50 up to about 30 µM;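 also: cells exposed to compound for 48 hours before readout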); conditions: CellTiter-Glo ATP luminescence
[21] = phospholipid biosynthesis inhibitors in animal cells, primary screen, cell-based, LOPAC library, screen 4 (AID 1347384); conditions: phospholipid biosynthesis inhibition screen, at 10 µM
[22] = survival rescue of mitochondrial mutant cells in low glucose, primary screen, MELAS cybrids, Rieske KO mouse fibroblasts, CellTiter-Glo (AID 1508586;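 active = mean z-score across replicates of 1.96 or higher in either the MELAS or the Rieske mutant cell line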;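 also: z relative to plate mean and SD of compound and empty wells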)
[23] = target: NAD(+) hydrolase SARM1 (Homo sapiens) (UniProt Q6SZW1); assay: SARM1 TIR NADase inhibitors, cell lysate, NAD-Glo luminescence (AID 1508614;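 active = compound whose remaining NAD level is above about 45 nM, limit read from the data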;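 also: higher remaining NAD means stronger inhibition of SARM1 NADase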); conditions: SAM-TIR HEK293T lysate NADase, at 1 µM, stronger effect = higher value
[24] = target: Mitogen-activated protein kinase 7 (Homo sapiens) (UniProt Q13164); assay: ERK5 transactivation activators in reporter cells, primary screen, cell-based, HTS (AID 1508626;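 active = luciferase signal above three times the same-plate solvent-only control wells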;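 also: luciferase driven by Gal4-ERK5 fusion binding five Gal4 sites before minimal TATA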); conditions: HeLa Gal4-ERK5 transactivation, 18 h, at 5 µM, stronger effect = higher value
[25] = viability rescue of complex I mutant cybrids, primary screen, cell-based, galactose medium, ATP luminescence (AID 1645843;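 active = z-score of at least 1.8 in each of two replicates, scored against plate mean and spread of sample wells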;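 also: positive z means more ATP and so rescue of galactose-driven cybrid death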); conditions: complex I mutant cybrid cells, 72 h, stronger effect = higher value
[26] = liver-stage malaria parasite growth inhibition, primary screen, cell-based, HepG2, luciferase luminescence, HepG2 viability (AID 624349; in the data active = parasite load remaining mostly below about 12%, no sharp cut-off; inactive = mostly above about 10%;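 also: 100% = mean of DMSO negative control wells on the same plate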); conditions: P. berghei liver stage in HepG2, luciferase luminescence, concentration not given here; parasite load remaining: stronger effect = lower value; viability: measured here: HepG2 viability without parasites
[27] = measured here: epithelial PC-3E GFP cell survival
[28] = measured here: mesenchymal TEM4-18 mCherry cell survival
[29] = MELAS cybrid survival, CellTiter-Glo 48 h, stronger effect = higher value
[30] = Rieske KO mouse fibroblast survival, CellTiter-Glo 72 h

Mitogen-activated protein kinase 7 (Homo sapiens), sequence (Q13164 whole entry, looked up, the tested form may be a part): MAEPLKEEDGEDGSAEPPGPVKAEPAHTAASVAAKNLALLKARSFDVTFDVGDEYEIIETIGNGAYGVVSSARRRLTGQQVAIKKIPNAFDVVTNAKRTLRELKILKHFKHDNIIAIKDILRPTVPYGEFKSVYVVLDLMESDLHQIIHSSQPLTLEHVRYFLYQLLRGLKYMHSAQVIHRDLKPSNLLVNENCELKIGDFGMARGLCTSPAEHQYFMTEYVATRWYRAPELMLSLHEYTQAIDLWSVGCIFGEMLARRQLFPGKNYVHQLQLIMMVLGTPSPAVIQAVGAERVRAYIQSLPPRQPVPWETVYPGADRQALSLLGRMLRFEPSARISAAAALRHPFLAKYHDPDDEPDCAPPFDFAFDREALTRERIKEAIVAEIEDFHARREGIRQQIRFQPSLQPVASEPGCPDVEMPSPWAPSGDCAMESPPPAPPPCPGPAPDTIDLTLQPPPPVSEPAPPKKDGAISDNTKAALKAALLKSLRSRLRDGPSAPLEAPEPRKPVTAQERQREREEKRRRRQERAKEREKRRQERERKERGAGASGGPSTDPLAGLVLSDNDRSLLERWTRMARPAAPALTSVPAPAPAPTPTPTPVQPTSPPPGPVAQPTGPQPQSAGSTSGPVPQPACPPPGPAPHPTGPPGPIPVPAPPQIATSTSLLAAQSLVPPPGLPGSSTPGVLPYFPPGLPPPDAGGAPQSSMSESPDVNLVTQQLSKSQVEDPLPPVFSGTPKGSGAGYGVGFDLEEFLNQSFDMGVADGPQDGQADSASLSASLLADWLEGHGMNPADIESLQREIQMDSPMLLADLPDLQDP
NAD(+) hydrolase SARM1 (Homo sapiens), sequence (Q6SZW1 whole entry, looked up, the tested form may be a part): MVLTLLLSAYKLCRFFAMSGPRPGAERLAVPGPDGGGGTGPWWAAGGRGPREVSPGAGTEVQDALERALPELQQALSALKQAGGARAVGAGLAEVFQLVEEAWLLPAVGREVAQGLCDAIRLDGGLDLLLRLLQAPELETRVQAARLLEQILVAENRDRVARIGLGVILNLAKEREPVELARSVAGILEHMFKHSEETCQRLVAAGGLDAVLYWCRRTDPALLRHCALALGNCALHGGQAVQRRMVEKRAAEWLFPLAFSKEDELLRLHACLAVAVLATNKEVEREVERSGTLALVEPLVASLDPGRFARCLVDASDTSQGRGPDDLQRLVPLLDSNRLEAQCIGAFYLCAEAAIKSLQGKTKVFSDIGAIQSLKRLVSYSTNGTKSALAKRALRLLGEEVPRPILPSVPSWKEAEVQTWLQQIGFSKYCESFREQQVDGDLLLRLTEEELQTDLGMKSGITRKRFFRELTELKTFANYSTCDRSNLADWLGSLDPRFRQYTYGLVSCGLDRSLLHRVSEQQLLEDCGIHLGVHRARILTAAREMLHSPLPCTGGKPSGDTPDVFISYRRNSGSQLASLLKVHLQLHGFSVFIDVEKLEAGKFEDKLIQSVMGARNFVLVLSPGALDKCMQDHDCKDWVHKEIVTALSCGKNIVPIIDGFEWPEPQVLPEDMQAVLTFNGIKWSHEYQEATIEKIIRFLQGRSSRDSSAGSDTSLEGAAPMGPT
6-phosphogluconate dehydrogenase, decarboxylating (Homo sapiens), sequence (P52209 whole entry, looked up): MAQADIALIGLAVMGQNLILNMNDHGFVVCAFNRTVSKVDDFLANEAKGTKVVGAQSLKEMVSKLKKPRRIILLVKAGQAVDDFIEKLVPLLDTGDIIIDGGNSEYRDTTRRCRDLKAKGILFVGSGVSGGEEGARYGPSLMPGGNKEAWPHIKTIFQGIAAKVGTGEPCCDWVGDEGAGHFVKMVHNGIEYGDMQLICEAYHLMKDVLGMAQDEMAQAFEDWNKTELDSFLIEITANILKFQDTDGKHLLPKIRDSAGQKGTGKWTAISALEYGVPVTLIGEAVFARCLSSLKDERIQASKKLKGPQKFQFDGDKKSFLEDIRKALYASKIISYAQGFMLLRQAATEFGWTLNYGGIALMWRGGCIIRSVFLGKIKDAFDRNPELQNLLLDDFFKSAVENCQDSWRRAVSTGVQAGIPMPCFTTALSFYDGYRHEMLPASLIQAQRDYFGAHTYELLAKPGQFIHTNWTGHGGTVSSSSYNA

SMILES: Fc1ccc([C@@H]2CCNC[C@H]2COc2ccc3c(c2)OCO3)cc1
- inhibition [1]: -1% (inactive)
- fluorescence ratio (interference) [2]: 0.9 (inactive)
- fluorescence ratio [3]: 1 (inactive)
- inhibition [4]: -1.19% (inactive)
- inhibition [5]: -1.64% (inactive)
- fluorescence ratio [6]: 0.99 (inactive)
- z-score [7]: 0.222 (inactive)
- nuclear beta-catenin stimulation ([8]; at 10 µM): 2.2% (inactive)
- nuclear beta-catenin stimulation ([8]; stimulation, at 2 µM): 2.8%
- insulin secretion stimulation [9]: 11.8% (inactive)
- viability decrease [10]: -148% (inactive)
- tube area decrease [11]: 46.2% (active)
- GLP1 secretion stimulation [12]: 1.4% (inactive)
- inhibition of viability [13]: 28.1% (inactive)
- viability decrease (inhibition) [14]: 23% (inactive)
- viability decrease (inhibition) [15]: 19.7% (inactive)
- inhibition [16]: -2.44% (inactive)
- mean signal [17]: 159 (inactive)
- red/green cell ratio (normalised) [18]: 0.99 (inactive)
- normalised cell number [18, 27]: 0.48
- normalised cell number [18, 28]: 0.47
- remaining activity [19]: 109% (inactive)
- outcome [20]: inactive
- outcome [21]: inactive
- z-score [22, 29]: -0.279 (inactive) and -0.953 (inactive)
- z-score [22, 30]: -0.644 and -0.322
- remaining NAD [23]: 10 nM (inactive)
- luciferase signal [24]: 168 AU (inactive)
- z-score [25]: -1.38 (inactive) and -0.63 (inactive) and -1.71 (inactive)

SMILES: CCOC(=O)C1=C(COCCN)NC(C)=C(C(=O)OC)C1c1ccccc1Cl (configuration not stated)
- parasite load remaining [26]: 22.9% (inactive) and 39.3% (inactive) and 49.9% (inactive)
- viability [26]: 107% and 67.5% and 111%
- z-score [7]: -0.363 (inactive)
- nuclear beta-catenin stimulation ([8]; at 10 µM): 87.9% (active)
- nuclear beta-catenin stimulation ([8]; stimulation, at 2 µM): 10%
- insulin secretion stimulation [9]: 11.6% (inactive)
- viability decrease [10]: 99.2% (active)
- tube area decrease [11]: 87.8% (active)
- GLP1 secretion stimulation [12]: 0.5% (inactive)
- inhibition of viability [13]: 99.3% (active)
- viability decrease (inhibition) [14]: 102% (active)
- viability decrease (inhibition) [15]: 92% (active)
- inhibition [16]: 3.33% (inactive)
- mean signal [17]: 214 (inactive)
- red/green cell ratio (normalised) [18]: 0.9 (inactive)
- normalised cell number [18, 27]: 1.26
- normalised cell number [18, 28]: 1.13
- remaining activity [19]: 107% (inactive)
- z-score [22, 29]: -0.269 (inactive) and 0.142 (inactive) and -0.356 (inactive)
- z-score [22, 30]: 0.139 and -0.0453 and -0.413
- remaining NAD [23]: 10 nM (inactive)
- luciferase signal [24]: 104 AU (inactive)
- z-score [25]: -0.815 (inactive) and -0.625 (inactive) and 0.7 (inactive)
